From PubChem BioAssay
TR SRC2 fluor cs: counter-screen for TRb-SRC2 inhibitors: fluorescence interference | TRb/SRC2 Texas Red total fluorescence interference | Potency, µM (titrated, usually from 106 µM), inactives show at the highest dose fluorescence change, negative = quenching | 280,000 tested, 0.29% active | AID 1479; active = well fitted curve in either direction with a large enough effect; inconclusive = small, poorly fitted or top-dose-only effect; also: potency is read from the fitted curve at half-maximal effect; % is scaled to controls: 0 for no effect and ±100 for the full control effect
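Human TRb ligand-binding domain at 0.6 uM with 20 nM Texas Red SRC2 peptide in Tris buffer containing 1 uM T3 and 5% DMSO, incubated with compound 5 h at ambient temperature. Total fluorescence (555/632 nm) calculated as parallel + 2 × perpendicular.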
TRb-SRC2 inh: inhibitors of human thyroid hormone receptor beta-SRC2 interaction. P10828. TRbeta-SRC2 peptide binding, fluorescence polarization; receptor liganded with 1 µM T3. Potency, µM (highest dose often 106 µM), without a hit: at the top dose activity change, negative = inhibition, most hits filed as inhibitors. 280,000 tested, 0.065% active;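 also: potency is read from the fitted curve at half-maximal effect; plate controls were bound peptide for no effect and peptide without receptor for full effect; nearly all actives have a fitted effect of over 50% in size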
Target sequence (P10828 whole entry, looked up): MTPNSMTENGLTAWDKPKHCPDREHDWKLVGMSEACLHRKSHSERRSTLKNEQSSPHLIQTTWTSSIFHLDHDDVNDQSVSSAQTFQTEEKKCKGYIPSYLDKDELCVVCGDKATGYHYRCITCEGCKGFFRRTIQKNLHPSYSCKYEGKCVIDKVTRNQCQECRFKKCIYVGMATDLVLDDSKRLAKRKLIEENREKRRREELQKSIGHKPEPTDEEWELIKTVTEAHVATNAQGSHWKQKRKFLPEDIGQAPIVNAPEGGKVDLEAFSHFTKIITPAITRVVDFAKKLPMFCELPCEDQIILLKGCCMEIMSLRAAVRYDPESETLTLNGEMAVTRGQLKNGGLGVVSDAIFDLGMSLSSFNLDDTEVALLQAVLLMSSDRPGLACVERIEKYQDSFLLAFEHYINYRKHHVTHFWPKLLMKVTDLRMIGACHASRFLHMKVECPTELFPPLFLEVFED
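TRb LBD 0.6 uM + Texas Red SRC2 peptide 20 nM, 1 uM T3, Tris buffer w/ 5% DMSO; compound pinned, 5 h RT; FP read ex 555/em 632; normalized to unbound and bound controls.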
KDM4E inh: JMJD2E (human) inhibition. 230,000 tested, 1.6% active. JMJD2E catalytic domain, FDH-coupled NADH fluorescence (FDH is formaldehyde dehydrogenase). B2RXH2. Potency, µM (top dose mostly 57.1 µM), for inactives: at the highest dose activity change, negative = inhibition, hits mostly inhibitors. AID 2147; active = well fitted inhibition curve with a large enough effect, not every such curve was filed as active; inconclusive = small, poorly fitted or top-dose-only effect, or another doubt; inactive = no such curve, though single readings can be large or run the other way;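 also: potency is read from the fitted curve at half-maximal effect; 0% = wells with enzyme and -100% = buffer wells without enzyme; nearly all actives have a fitted effect of over 50% in size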
Target sequence (B2RXH2 1-337 limits assumed): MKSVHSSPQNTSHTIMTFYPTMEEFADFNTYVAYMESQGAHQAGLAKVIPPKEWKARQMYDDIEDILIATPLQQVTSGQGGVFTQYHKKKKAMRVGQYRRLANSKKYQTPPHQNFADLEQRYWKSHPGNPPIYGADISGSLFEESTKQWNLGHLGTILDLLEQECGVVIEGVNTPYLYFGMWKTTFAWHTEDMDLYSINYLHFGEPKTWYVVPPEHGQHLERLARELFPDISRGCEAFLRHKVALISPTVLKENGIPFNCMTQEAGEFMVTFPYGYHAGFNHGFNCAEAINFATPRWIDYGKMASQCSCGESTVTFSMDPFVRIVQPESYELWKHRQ
Coupling enz: inhibits coupling enzyme system, counter-screen for aldolase hits; coupling enzyme system counterscreen, AmpLite Red fluorescence; activity change, negative = inhibition, % at 58.2 µM, hits read low; AID 2472; 290,000 tested, 0.67% active; in the data active = activity change below about -30%; also: % is scaled to controls: 0 for no effect and ±100 for the full control effect
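Activity here indicates interference with the coupling reaction, not aldolase inhibition. Compounds at 57.5 uM final met coupling enzymes for 10 min at RT; substrate and AmpLite Red detection followed, with a 525/598 nm fluorescence read after 20 min.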
HTT ATP protect: Huntington cell model cytoprotection by ATP luminescence. PC12 HTT-Q103 induced, cytoprotection, ATP luminescence, 40 h. Potency, µM (highest dose often 56.4 µM), for the others: cytoprotection (ATP increase), hits mostly activators. 230,000 tested, 0.14% active. AID 1471; also: potency is read from the fitted curve at half-maximal effect; % of control where 0% means no effect; nearly all actives have a fitted effect of over 45% in size
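Readout: ATPlite luminescence (ATP level). Model: stable PC12, inducible Htt exon1 Q103-GFP. Inducer: tebufenozide, 100 nM final. Compounds: dose series. No G418 in medium.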
HttQ103 aggreg: inhibitors of mutant huntingtin aggregate formation in PC12 cells; PC12 HttQ103-GFP aggregates, Acumen cytometry, 40 h; Potency, µM (titrated, usually from 46.1 µM), for inactives: top-dose activity change, negative = inhibition, actives largely listed as inhibitors; 220,000 tested, 1.1% active; AID 1688; also: potency is read from the fitted curve at half-maximal effect; % is scaled to controls: 0 for no effect and ±100 for the full control effect; nearly all actives have a fitted effect of over 60% in size
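Ecdysone-promoter PC12 model expressing HTT exon 1 Q103 fused to GFP, induced by tebufenozide at 100 nM final. Compounds titrated; aggregates sized 1–25 µm scored on a 488 nm laser cytometer.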
Numbers without * were called inactive; u = inconclusive; x = no result shown; ! = not active in a repeat; [ ] = remark or other dose. An excerpt weighted towards active compounds, which were near 2% of everything screened. Unless noted, calls follow the shape of the dose curve; as a rule, active = well fitted curve in the direction sought with a large enough effect; inconclusive = small, poorly fitted or top-dose-only effect, or another doubt; inactive = no such curve, though single readings can be large; an effect the other way counts as inactive or inconclusive.

SMILES	TR SRC2 fluor cs	TRb-SRC2 inh	KDM4E inh	Coupling enz	HTT ATP protect	HttQ103 aggreg
O=C1CN=C(Nc2ccccc2Cl)N1c1ccccc1	-9.9%	-6.5%	2.2%	x	-83.1%[10 µM]	2.82µM*
CCOC(=O)N1CCc2c(sc(NCc3sccc3C)c2C(=O)Nc2cc(OC)ccc2OC)C1	-5.5%	-0.5%	x	x	x	x
Cc1oc2ccc(O)c(CN3CCOCC3)c2c1C(=O)Nc1ccccc1	3.3%	-6.0%	x	x	x	x
COc1ccccc1NC(=O)/C(C#N)=C/c1cc([N+](=O)[O-])ccc1N1CCCC1	-1.8%	-12.7%	1.2%	-6.2	3.98µM*	16.1%
CCCN(CCC)C(=O)C1CCCN(S(=O)(=O)c2cc(Br)cc3c2N(C(=O)CC)CC3)C1 (centres undefined)	-30.3%	1.1%	x	x	x	x
Cc1ccc(S(=O)(=O)N[C@H](CN)C(=O)O)cc1	x	x	x	x	4.1%[10 µM]	x
O=C(O)c1ccc(NC2=C(n3nnc4ccccc43)C(=O)c3ccccc3C2=O)cc1	-1.9%	0.1%	-11.4%	-32.7*	12.2%[10 µM]	2.4%[9.22 µM]
COc1cccc(/C=N/n2c(-c3n[nH]c4c3CCC4)n[nH]c2=S)c1O	-6.7%	7.9%	31.6µM*	-3.8	-20.0%[10 µM]	-11.6%
Cc1cc(/C=C\c2ccc3cc(N(C)C)ccc3[n+]2C)c(C)n1-c1ccccc1	14.1µM*[fluorescent]	u	u	-18.5	-92.6%[17.1 µM]	3.16µM*
Cc1ccccc1N1CCN(Cc2c[nH]c3ccccc23)CC1	-1.0%	0.4%	-27.3%	1.5	-52.9%[10 µM]	22.4µM*
COc1cccc(C(=O)Nc2cccc(C(=O)NCC(C)C)c2)c1	0.1%	-3.4%	0.1%	-1.9	-4.7%[10 µM]	3.16µM*
CCn1ncc(NC(=O)Nc2cccc(C(F)(F)F)c2)c1C(N)=O	1.2%	-2.3%	2.1%	0.9	7.7%[0.074 µM]	-20.1%
Cc1ccccc1-n1nnnc1Sc1nnnn1-c1ccccc1	0.1%	7.0%	-9.0%	1.1	-62.5%	14.1µM*
CCCNC(=O)CCCN1C(=O)CCn2nc(-c3cccn3C)cc21	-7.9%	3.8%	x	x	x	x
Cn1c(=O)[nH]c(=O)c2c1nc(N1CCNCC1)n2Cc1ccccc1	x	x	x	-0.5	x	x
COc1cccc(-c2nnc3n2N=C(C(C)(C)C)CS3)c1	-0.2%	-4.8%	11.5%	6.0	34.1%	2µM*
COc1ccc(OCc2nn3c(Cn4cnc5ccccc54)nnc3s2)cc1	3.8%	-0.5%	-6.3%	1.0	-31.5%	25.1µM*
Cc1c(C)n(CC(O)CNc2ccccc2)c2ccccc12 (centres undefined)	-0.8%	-3.2%	17.8µM*	-6.6	29.2%[10 µM]	9.0%[9.22 µM]
CC(C)CC(C)(O)C#CC(C)(O)CC(C)C (centres undefined)	-1.9%[201 µM]	2.4%[201 µM]	x	x	x	x
Cc1c(O)ccc(/C=N/Nc2nc(-c3cccnc3)nc3ccccc23)c1O	-28.9%	12.5%	u	-0.9	1.9%[10 µM]	-20.7%[9.22 µM]
CCCn1c(-c2ccc(F)cc2)nc2c(NC(C)CN(C)C)nc(C)nc21 (centres undefined)	-0.2%	7.9%	u	2.5	-11.7%	x
Cc1ccccc1CNC(=O)Cn1ccc2cc(S(=O)(=O)N3CCCCC3)ccc21	-3.2%	1.7%	x	x	x	x
O=c1c(-c2cc(O)c(O)c(O)c2)coc2cc(O)c(O)c(O)c12	-9.3%	13.7%	2.82µM*	-70.8*	-64.2%	x
c1ccc2cc3c(ccc4ccccc43)cc2c1	-4.1%[201 µM]	-0.4%[201 µM]	x	x	x	x
CCOc1ccc(N=Nc2ccc(N)cc2N)cc1	-3.6%	-0.8%	x	x	-94.2%	23.7%
SMILES	TR SRC2 fluor cs	TRb-SRC2 inh	KDM4E inh	Coupling enz	HTT ATP protect	HttQ103 aggreg
COc1ccc2c(c1)CC/C(=C\C=C\c1ccccc1OC)C2=O	-4.1%	-21.2%	1.8%	-40.3*	-11.4%[10 µM]	-12.3%
CN(C)c1nc(Nc2ccc(F)cc2)nc(Oc2ccc(F)cc2)n1	x	x	x	-0.3	x	x
c1cnc(N2CCN(Cc3c[nH]c4ccccc34)CC2)nc1	-3.2%	-12.3%	-0.6%	-0.8	-85.9%	11.2µM*
O=c1c(CCc2ccccc2)nc2cnc(Nc3ccccc3)nc2n1Cc1cccs1	x	x	x	1.2	-0.1%	x
Cc1ccc(NC(=S)NNC(=O)c2nn(C)cc2Cl)cc1	-1.7%	-6.2%	20µM*	2.0	-53.2%	-8.6%
Cc1ccc2cccnc2c1	-1.7%	5.5%	x	x	6.31µM*	x
COc1ccc(Cl)cc1CN1CCOCC1	-3.0%	-6.9%	-5.9%	0.0	-10.6%[10 µM]	-7.0%[9.22 µM]
CCc1ccccc1N1C(=O)N(CC(=O)c2ccc(Cl)cc2)c2ccccc2S1(=O)=O	-1.6%	-1.8%	x	x	x	x
Cc1ccc2[nH]c3nc(CCCn4ccnc4-c4ccccc4)nnc3c2c1	-0.3%[11.2 µM]	0.5%[11.2 µM]	x	-3.9	1µM*	x
Cn1c(-c2ccc(=O)[nH]c2)nc2ccccc21	-8.1%	u	u	-33.1*	-41.0%	-6.5%
O=C1NC(c2ccc(Br)cc2)Nc2sc3c(c21)CCC3 (centres undefined)	4.8%	2.4%	-22.7%	-3.6	-3.8%	11.0%
CC(C)(C)C1=CC=C(C(C)(C)C)C(=O)C1=O	0.8%	3.6%	-13.3%	-59.6*	3.1%[10 µM]	4.7%[9.22 µM]
COc1ccc(N2CCN(C(C)C(=O)N3CC(C)OC(C)C3)CC2)cc1 (centres undefined)	-3.7%	-4.7%	22.4µM*	-0.3	-30.0%	28.8%
Cc1c(C(=O)Nc2ccccc2)oc2c1C(=O)CC(C)(C)C2	1.8%	-25.3%	-4.7%	0.1	5.8%	10µM*
COc1cccc(NC(=S)/C(=C(\[O-])c2ccc(OC(F)F)cc2)[n+]2ccccc2)c1	1.3%	5.4%	-5.6%	-17.7	-4.7%[10 µM]	-14.5%
O=C(Nc1ccc([N+](=O)[O-])cc1)Nc1ccc(OC(F)F)c(Cl)c1	-1.2%	-2.8%	-3.9%	-0.3	x	11.2µM*
Cc1ccc(C(=O)N/C(=C\c2ccc(-c3ccccc3[N+](=O)[O-])o2)C(=O)NCCN(C)C)cc1	x	x	x	-42.3*	x	x
Cc1ccc(N(NC(=O)C(O)(c2ccccc2)c2ccccc2)C(=O)CCl)cc1	-1.4%	-4.8%	2.0%	3.6	-87.2%[10 µM]	5.01µM*
COC(=O)c1[nH]c(=O)c2ccccc2c1O	-2.2%	-3.7%	u	-22.9	x	u
Cc1cccc(N=Cc2[nH]c3ccc(Br)c(Cl)c3c2O)c1	2.9%	4.5%	5.6%	-32.7*	22.2%[10 µM]	-8.6%
O=C(Nc1cccn(Cc2cccc(F)c2)c1=O)NC1CCCCC1	-1.4%	5.5%	-17.2%	-21.3	-18.2%[10 µM]	-0.3%[9.22 µM]
Cc1ccc(C)c(C(=O)N2CCC(c3nc4c(nnn4Cc4ccccc4)c(=O)[nH]3)CC2)c1	1.3%	3.1%	x	x	x	x
